High-throughput results from PubChem.
An excerpt weighted towards active compounds, which were near 12% of everything screened.
L3MBTL1 inh – L3MBTL1 (human) inhibition | AlphaScreen L3MBTL1–H3K9me1 peptide binding | Potency, µM (series often up to 57.1 µM), for inactives: top-dose activity, negative = inhibition, most hits filed as inhibitors | actives 0.66% (n = 230,000) | AID 485360; note: % is set by controls: 0 for no effect and ±100 for the full control effect; nearly all actives have a fitted effect of over 60% in size
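L3MBTL1 (50 nM) pre-complexed 30 min with biotinylated H3(1-15)K9me1 peptide (75 nM), then compounds added for 30 min at room temperature; AlphaScreen streptavidin donor/nickel chelate acceptor beads (10 ug/mL final) read after 30 min dark incubation.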
HP1b chromo inh – HP1-beta chromodomain-methylated histone interaction inhibition | P83916 | AlphaScreen HP1-beta / biotin-H3K9me3 peptide binding | Potency, µM (doses to about 114 µM), for inactives: top-dose activity change, negative = inhibition, most hits filed as inhibitors | actives 0.56% (n = 390,000); note: nearly all actives have a fitted effect of over 70% in size
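HP1-beta protein (50 nM final) preincubated 30 min at room temperature with biotinylated H3(1-18)K9me3 peptide (50 nM) in PBS pH 7.4, 0.01% Tween-20, then compound added for 30 min. AlphaScreen streptavidin donor/nickel chelate acceptor beads (10 ug/mL final), 30 min dark, luminescence read.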
JMJD2A Tudor – JMJD2A Tudor domain (human) inhibition; AlphaScreen JMJD2A-Tudor / H3K4me3 peptide binding; actives 4.4% (n = 390,000); Potency, µM (series often up to 114 µM), for the others: top-dose activity change, negative = inhibition, usual class: inhibitors; AID 504339; O75164; note: % is set by controls: 0 for no effect and ±100 for the full control effect; nearly all actives have a fitted effect of over 50% in size
Target sequence (O75164 whole entry, looked up, the tested form may be a part): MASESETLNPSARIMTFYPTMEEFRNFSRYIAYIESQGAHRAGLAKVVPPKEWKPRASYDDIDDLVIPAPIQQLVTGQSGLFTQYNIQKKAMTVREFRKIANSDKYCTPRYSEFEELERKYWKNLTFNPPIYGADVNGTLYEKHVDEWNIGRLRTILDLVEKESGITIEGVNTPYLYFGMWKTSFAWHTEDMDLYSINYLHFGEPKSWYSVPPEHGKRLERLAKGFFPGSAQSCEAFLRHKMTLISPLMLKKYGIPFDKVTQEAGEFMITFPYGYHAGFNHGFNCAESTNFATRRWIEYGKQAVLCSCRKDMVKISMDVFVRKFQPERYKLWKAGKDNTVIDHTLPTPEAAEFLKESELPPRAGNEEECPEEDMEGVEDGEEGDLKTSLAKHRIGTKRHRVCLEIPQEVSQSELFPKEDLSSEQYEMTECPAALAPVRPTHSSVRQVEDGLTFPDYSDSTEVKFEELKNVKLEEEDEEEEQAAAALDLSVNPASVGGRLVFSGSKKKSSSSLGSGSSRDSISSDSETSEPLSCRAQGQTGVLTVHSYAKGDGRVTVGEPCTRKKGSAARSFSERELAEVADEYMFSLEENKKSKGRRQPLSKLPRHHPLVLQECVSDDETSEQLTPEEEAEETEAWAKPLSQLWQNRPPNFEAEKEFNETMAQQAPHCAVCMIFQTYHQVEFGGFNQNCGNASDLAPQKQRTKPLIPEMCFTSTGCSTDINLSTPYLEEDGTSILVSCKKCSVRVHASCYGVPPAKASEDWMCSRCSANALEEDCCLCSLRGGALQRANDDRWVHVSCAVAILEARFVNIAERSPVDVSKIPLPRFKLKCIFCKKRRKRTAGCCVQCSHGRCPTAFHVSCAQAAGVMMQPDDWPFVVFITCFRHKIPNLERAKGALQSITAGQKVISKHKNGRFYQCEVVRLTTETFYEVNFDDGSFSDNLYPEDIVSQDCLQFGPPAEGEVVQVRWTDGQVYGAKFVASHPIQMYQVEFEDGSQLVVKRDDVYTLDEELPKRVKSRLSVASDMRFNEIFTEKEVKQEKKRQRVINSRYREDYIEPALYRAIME
BAZ2B inh – blocks human BAZ2B. Q9UIF8. AlphaScreen BAZ2B-H3K14Ac peptide displacement. Potency, µM (series often up to 114 µM), for the others: at the top dose activity change, negative = inhibition, hits mostly inhibitors. actives 4.4% (n = 360,000); note: % is set by controls: 0 for no effect and ±100 for the full control effect; nearly all actives have a fitted effect of over 60% in size
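AlphaScreen luminescence quantifies BAZ2B engagement of H3K14Ac peptide; the protein and biotinylated peptide are both at 50 nM final, buffer PBS pH 7.4 with 0.01% Tween-20, all steps at room temperature.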
Sfp inh – Sfp phosphopantetheinyl transferase inhibition | Q9F4F7 | Biochemical Sfp PPTase activity, qHTS | Potency, µM, for the others: largest response in the series, negative = inhibition, most hits filed as inhibitors | actives 3.5% (n = 310,000);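 note: the enzyme is Sfp with the accession as filed and its product quenches rhodamine fluorescence; 0% = enzyme reaction without inhibitor and -100% = no enzyme wells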
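Step 1, compound plus 15 nM Sfp-PPTase, 15 min, room temperature. Step 2, add rhodamine-CoA (5 uM) and BHQ-2-YbbR (12.5 uM). Step 3, read 525/598 nm fluorescence at 0 and 30 min.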
G9a block – blocks human histone lysine methyltransferase G9a | AID 504332 | Q96KQ7 | G9a H3K9 monomethylation, AlphaScreen, 2 h | actives 8.8% (n = 350,000) | Potency, µM (highest dose often 102 µM), for inactives: top-dose activity, negative = inhibition, most hits filed as inhibitors; note: % is set by controls: 0 for no effect and ±100 for the full control effect; nearly all actives have a fitted effect of over 75% in size
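Enzyme 20 nM + cpd, 15 min RT; add b-H3K9 pep 500 nM / SAM 20 uM; 2 h RT; anti-H3K9me1 Ab 0.5 ug/mL + SA donor / anti-rabbit acceptor beads 20 ug/mL each, 10 min; AlphaScreen read.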
* marks the source's active call; other numbers are inactive results; u = inconclusive; x = not tested or not shown; [ ] = another dose, or the depositor's remark. Calls come from the whole dose curve; as a rule, active = well fitted curve in the direction sought with a large enough effect; inconclusive = small, poorly fitted or top-dose-only effect, or another doubt; inactive = no such curve, though single readings can be large; an effect the other way counts as inactive or inconclusive. Potency is the fitted concentration of half-maximal effect.

SMILES	L3MBTL1 inh	HP1b chromo inh	JMJD2A Tudor	BAZ2B inh	Sfp inh	G9a block
O=C(/C=C/c1ccc([N+](=O)[O-])cc1)/C=C/c1ccco1	x	x	x	28.2µM*	50.1µM*	10µM*
Cc1cc(SCC(=O)OC(C)C(=O)N(C)c2ccccc2)nc2ccccc12 (stereo unspecified)	3.3%	18.5%	-6.2%	-4.1%	x	0.9%[59 µM]
COc1ccc(N/N=C(\C#N)C(N)=O)cc1	-1.5%	-13.6%	-34.3%	-4.8%	0.8%	8.91µM*
O=c1ccc2ccc(OS(=O)(=O)O)cc2o1	x	x	x	x	5.4%	x
CCOc1ccccc1NC(=O)CN1CCCCCC1	7.1%	-12.6%	3.16µM*	50.1µM*	-21.5%	x
Cc1nc2ccc(C(=O)O)cc2c2c1CC(C)S2 (stereo unspecified)	x	-33.1%	u	70.8µM*	-19.5%	u
COc1ccc(-c2c(C)nn3c(C(F)(F)F)cc(-c4ccc(Br)cc4)nc23)cc1	x	-8.7%	u	u	x	u
COc1ccc(Nc2c(-c3ccc(C)cc3)nc3cnccn23)cc1	-27.6%	-12.9%[57 µM]	44.7µM*	u	5.3%	50.1µM*
COc1cccc(/C=N/Nc2cc(N3CCOCC3)ncn2)c1O	u	36.8%	44.7µM*	2.82µM*	6.6%	45.1%
COc1cccc(CNC(=O)c2nn(-c3ccccc3Cl)nc2CO)c1	x	19.3%	-21.7%	4.9%	x	-4.3%[59 µM]
CCOc1ccc(NC(=O)CSc2ncc3c(n2)-c2ccccc2N(C)S3(=O)=O)cc1	x	24.4%	0.0%	-0.8%	x	-3.9%[59 µM]
CC(CNc1ccc(Cl)cc1)(CNc1ccc(Cl)cc1)[N+](=O)[O-]	x	11.2%	-8.3%	x	x	x
CSc1nsc(SC)c1NC(=O)OCCc1ccccn1	-0.1%	24.9%	-8.8%	3.8%	-20.0%	u
CN(CCC1CCOCC1)C(=O)CC1C(=O)NCCN1Cc1c(F)cccc1Cl (stereo unspecified)	x	29.0%	-9.0%	-18.7%	14.1%	39.8µM*
CCOc1ccc(OCC)c(NS(=O)(=O)c2ccc3c(c2)CCCN3C(C)=O)c1	x	19.5%[57 µM]	-23.9%	-11.1%	x	2.1%[59 µM]
CCOC(=O)c1cc(C)[nH]c(=S)c1C#N	-6.0%	-13.9%	6.31µM*	u	39.8µM*	-1.0%[0.501 µM]
COC(=O)CN1C(=O)S/C(=C/c2ccc(N3CCCCC3)o2)C1=O	-23.6%	u	35.5µM*	44.7µM*	7.08µM*	26.8%[0.501 µM]
COc1ccc(NCC(=O)Nc2ccc(Br)cc2F)c(OC)c1	u	u	56.2µM*	39.8µM*	-16.0%	x
CCOc1ccc(CC(=O)Nc2c(C(=O)c3ccccc3)oc3ccc(OC)cc23)cc1OCC	x	35.9%	3.7%	-10.2%	x	7.7%[59 µM]
Cc1ccc(-c2noc(CN(C(=O)c3ccc(C(C)(C)C)cc3)C(C)C)n2)cc1	x	30.4%	-2.7%	0.7%	x	9.0%[59 µM]
Cn1cccc1C(=O)N1CCC[C@@]2(CCN(c3ccccc3)C2)C1	x	x	x	x	-6.3%	-23.7%[12.7 µM]
CCN(CC)c1ccc(CNc2ccc3c(c2)ncn3C(C)(C)C)cc1	x	u	14.1µM*	11.2µM*	u	14.1µM*
COc1ccc(OCc2nc3ccc(S(=O)(=O)Nc4ccccc4Cl)cc3[nH]2)cc1	-6.8%	-0.4%	39.8µM*	-18.5%	4.7%	-10.9%[59 µM]
O=P(c1ccccc1)(c1ccccc1)C(c1ccccn1)P(=O)(c1ccccc1)c1ccccc1	8.4%	10.9%	-10.4%	-2.8%	13.5%	-33.0%
O=C(NCc1ccccc1)C(=O)Nc1ccc2nc3n(c(=O)c2c1)CCCCC3	x	11.4%	-8.4%	3.0%	x	-2.6%[59 µM]
SMILES	L3MBTL1 inh	HP1b chromo inh	JMJD2A Tudor	BAZ2B inh	Sfp inh	G9a block
COc1ccc(-c2ccc([C@H]3[C@H]4C=CC[C@@H](C)[C@@H]4C(=O)N3Cc3ccccc3)c(F)c2)cc1OC	x	12.9%	-31.2%	-26.3%	22.4µM*	u
Oc1ccccc1N1CCN(c2ncnc3scc(-c4ccccc4)c23)CC1	x	-24.2%	u	-24.6%	2.9%	u
O=C(Nc1cnc(N2CCN(c3ccccc3)CC2)c(C(=O)O)c1)c1cccs1	x	-9.0%	79.4µM*	50.1µM*	x	u
c1ncc(-c2ccoc2)c(NC2CC2)n1	x	x	x	x	79.4µM*	0.1%[0.501 µM]
FC(F)Sc1ccc(NC(=S)NC2CCCC2)cc1	19.1%	25.0%	-14.4%	-1.4%	11.8%	30.7%
O=S(=O)(c1ccccc1Cl)N1CCN(c2nc(-c3ccccc3)nc3ccccc23)CC1	x	23.0%	-5.7%	x	x	x
O=C(NC(Cc1ccccc1)C(=O)OCC(=O)N1CCc2ccccc21)c1ccco1 (stereo unspecified)	-3.6%	9.4%	-10.9%	-0.9%	4.2%	14.1µM*
COC(=O)c1cc(=O)n(-c2ccc(F)cc2)c(=Nc2ccc(F)cc2)s1	-13.4%	-14.3%	u	u	3.5%	39.8µM*
CC(C)Nc1nc(NC(C)C)nc(N(C)C(N)=O)n1	0.1%	31.1%	-6.0%	u	28.0%	u
Cc1cccc(NC(=O)CN2CCSc3ccccc32)c1	-17.0%	31.2%	-23.5%	u	0.7%	44.7µM*
CC1N(C)c2cccc3cccc(c23)N1C	-18.8%	u	-32.3%[57.1 µM]	50.1µM*	-10.9%	2µM*
Cc1cccc2c1c1ccc3c(c1n2C)C(=O)C=CC3=O	-3.4%	6.31µM*	25.1µM*	5.01µM*	3.55µM*	2µM*
Cc1ccc2c(c1)c1c(c(=O)n(Cc3ccccc3)c(=O)n1Cc1ccccc1F)n2C	x	46.7%	9.7%	-3.9%	x	u
Cc1cc(O)c(C(c2cccc(F)c2)N2CCN(c3ccccc3)CC2)c(=O)n1Cc1ccco1 (stereo unspecified)	x	14.6%[57 µM]	u	-38.6%	x	u
COC(=O)c1ccc(CNC(=O)CSc2nc3ccccc3[nH]2)cc1	x	19.7%	2.5%	-2.1%	18.5%	39.8µM*
COC(=O)c1sc(-c2ccccc2)cc1NC(=O)Nc1ccc(F)cc1	x	6.3%	-12.1%	4.6%	x	9.8%[59 µM]
Cc1sc(Cc2nc(O)cs2)nc1-c1ccccc1	-2.0%	7.1%	8.3%[11.4 µM]	-14.1%	31.6µM*	u
